# Reference: PubChem BioAssay (Tox21)
# Records with an inconclusive call do not appear. Activity calls are given as the source filed them. The call rests on the fitted dose curve; in most records, active means well fitted activation curve with a large enough effect in the repeat runs; inconclusive means weak or mixed curves; inactive means no such curve, though single readings can be large or run the other way.
# Biological target: Nuclear receptor subfamily 1 group I member 2 (Homo sapiens) (UniProt O75469)
# Experiment: Human pregnane X receptor (PXR) small molecule agonists, qHTS assay (AID 1346982); further: nearly all actives have a fitted effect of over 35% in size
# Settings: PXR-Luc HepG2, CYP3A4 luciferase reporter, 24 h; series mostly up to 92.4 µM; activation: at the top concentration
# Excerpt: National Center for Advancing Translational Sciences [NCATS]
# NIH Chemical Genomics Center [NCGC]
# U.S. Environmental Protection Agency [EPA]
# National Institutes of Environmental Health Sciences [NIEHS]
# National Toxicology Program [NTP]
# The human pregnane X receptor (hPXR) regulates the expression of several drug metabolizing enzymes and induction of these proteins is a major mechanism for developing drug resistance in cancer. One such key enzyme catalyzing the drug metabolism is cytochrome P450 3A4 (CYP3A4). Changes in CYP3A4 expression affect drug metabolism, thereby reducing the therapeutic efficacy and altering toxicological response to a drug and which finally causes adverse drug interaction. To screen Tox21 libraries for compounds that activate hPXR-mediated CYP3A4 gene expression, PXR-Luc HepG2 cells were used.
# PXR-Luc HepG2 cells were dispensed at 2,000 per well in 5uL of assay medium containing 5% charcoal-stripped FBS into white solid bottom 1536-well plates (Corning Life Sciences, Corning, NY) using a Multidrop Combi (Thermo Scientific, Waltham, MA) dispenser. The assay plates were incubated at 37 C and 5% CO2 for 5hr, and then 23nL of compounds dissolved in DMSO and positive control were transferred using a Pintool station (Wako, San Diego, CA). The assay plates were incubated at 37C and 5% CO2 for 24hr. For luciferase read, 4uL of ONE-Glo reagent (Promega Corporation, Madison, WI) was added to each well of the assay plates using Flying Reagent Dispenser (FRD, Aurora Discovery, San Diego, CA) and incubated the assay plates at room temperature for 30min. The luminescence signal was quantified using a ViewLux plate reader (Perkin Elmer, Shelton, CT).
# On the % scale 0 is the no-effect control and ±100 the full control effect; potency means the concentration at half of the fitted maximal effect.
# Sequence of Nuclear receptor subfamily 1 group I member 2 (Homo sapiens) (O75469 whole entry, looked up): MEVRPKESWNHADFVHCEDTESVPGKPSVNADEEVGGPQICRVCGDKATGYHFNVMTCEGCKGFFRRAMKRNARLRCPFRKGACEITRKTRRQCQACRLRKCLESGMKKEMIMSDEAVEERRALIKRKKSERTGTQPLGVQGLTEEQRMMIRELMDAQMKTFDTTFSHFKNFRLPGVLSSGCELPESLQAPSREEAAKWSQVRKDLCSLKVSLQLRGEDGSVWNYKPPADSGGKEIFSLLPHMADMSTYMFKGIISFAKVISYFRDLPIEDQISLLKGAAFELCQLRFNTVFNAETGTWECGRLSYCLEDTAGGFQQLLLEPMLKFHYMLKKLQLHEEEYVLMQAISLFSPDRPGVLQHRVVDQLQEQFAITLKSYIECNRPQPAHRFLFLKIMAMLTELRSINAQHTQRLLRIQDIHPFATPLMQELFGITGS
SMILES,Potency,activation
Brc1cc(Br)c(Oc2cc(Br)c(Br)cc2Br)cc1Br,29.9 µM (active),–
CCCC(C(=O)OCCN(CC)CC)(c1ccccc1)c1ccccc1,10.6 µM (active),–
CC[N+](CC)(CCNC(=O)C(=O)NCC[N+](CC)(CC)Cc1ccccc1Cl)Cc1ccccc1Cl,–,-1.42% [at 42.5 µM] (inactive)
COC(=O)CCS,–,4.47% (inactive)
O=c1cc(-c2ccccc2)oc2cc(O)cc(O)c12,48.6 µM (active),–
CCC(OCCCOC)OC(C)=O (stereo not given),–,5.77% (inactive)
C=CCc1ccccc1OCC(O)CNC(C)C (stereo not given),–,14.2% [at 42.5 µM] (inactive)
CCOC(=O)c1ccccc1C(=C1C=C(Br)C(=O)C(Br)=C1)c1cc(Br)c(O)c(Br)c1,51.3 µM (active),–
CCC(=O)C1CC(C(C)C)CC=C1C (stereo not given),30.6 µM (active),–
CC(=O)NC1(c2cccc(F)c2)CCN(CC[C@@]2(c3ccc(Cl)c(Cl)c3)CN(c3ccccc3)C(=O)CO2)CC1,19.4 µM (active),–
CCOC(=O)c1ccc(OCCN2C[C@H](O)[C@@H](O)[C@H](O)[C@H]2CO)cc1,–,-2.05% [at 42.5 µM] (inactive)
COc1ncnc(NS(=O)(=O)c2ccc(N)cc2)c1OC,–,-4.89% [at 42.5 µM] (inactive)
COc1cc(N)c(Cl)cc1C(=O)NC1CCN(CCCOc2ccc(F)cc2)CC1OC (stereo not given),–,19.2% [at 42.5 µM] (inactive)
O=C1c2ccccc2C(=O)C1c1nc2ccccc2c(Br)c1O,61.1 µM (active),–
CC1=Nc2ccc3ccccc3c2C1(C)C,30.6 µM (active),–
CCCCCCC(C)(C)C(=O)O,48.6 µM (active),–
COc1ccc(OC(=O)N(CC(=O)O)Cc2ccc(OCCc3nc(-c4ccccc4)oc3C)cc2)cc1,–,0.494% [at 42.5 µM] (inactive)
Cc1ccccc1N=C(N)Nc1ccccc1C,–,11.3% (inactive)
CCCCCCCCOc1ccc(C(=O)O)cc1,60.4 µM (active),–
CCC(C)COC(=O)CC(C)C (stereo not given),–,-1.32% (inactive)

SMILES,Potency,activation
C=CC(C)(CCC=C(C)C)OC(=O)CC(C)C (stereo not given),–,7.32% (inactive)
CCOC(=O)c1ccc(I)cc1,–,4.52% (inactive)
Cc1[nH]cnc1CN1CCc2c(c3ccccc3n2C)C1=O,–,3.33% [at 42.5 µM] (inactive)
O=C1NC(=O)c2cc([N+](=O)[O-])ccc21,61.6 µM (active),–
OC[C@H]1O[C@@H](n2cnc3c(=S)nc[nH]c32)[C@H](O)[C@@H]1O,11.9 µM (active),–
CCCCCCCCC(CCCCCC)C(=O)O (stereo not given),–,1.15% (inactive)
CC(CO)CO,–,-1.96% (inactive)
C=Cc1ccc(S(=O)(=O)O)cc1,38.6 µM (active),–
O=C1c2ccccc2C(=O)C1(O)O,61.4 µM (active),–
C=C(C)CCCC(C)CCO (stereo not given),54.5 µM (active),–
CCc1ccccc1,–,-2.17% (inactive)
CCCCCCCC/C=C\CCCCCCCCCCCC(=O)O,–,24.2% (inactive)
CCOC(=O)[C@H](CCc1ccccc1)N[C@@H](C)C(=O)N(CC(=O)O)C1Cc2ccccc2C1,11.9 µM (active),–
O=C(O)c1ccc(OCCCOc2ccc(C(=O)O)cc2)cc1,–,-3.64% [at 42.5 µM] (inactive)
Cc1ccc(OC(=O)c2ccccc2O)cc1,–,24.8% (inactive)
CCC1CO1 (stereo not given),–,14.2% (inactive)
CCCCCC#CC(=O)OC,–,8.53% (inactive)
CN(C)CCC=C1c2ccccc2C=Cc2ccccc21,–,22.8% [at 42.5 µM] (inactive)
Nc1nc2ccc([N+](=O)[O-])cc2s1,30.6 µM (active),–
CCC(C)(C)OC,–,0.329% (inactive)
